From PubChem BioAssay (Tox21)
Values joined by “and” are separate entries in the source; they are usually repeats but may differ in a detail not shown here. Equal values may be shown once. More than one record can exist for a structure, and the calls need not agree. Active and inactive are the calls of the source. Calls come from the whole dose curve; as a rule, active = well fitted curve in the direction sought with a large enough effect in the signal ratio in the repeat runs (not every such curve was filed as active); inconclusive = weak or mixed curves, or effect the other way; inactive = no such curve, though single readings can be large or run the other way; the % refers to the signal ratio.

target: Estrogen receptor (Homo sapiens) (UniProt P03372); test: qHTS assay to identify small molecule antagonists of the estrogen receptor alpha (ER-alpha) signaling pathway (AID 743069); details: HEK293 ER-alpha-UAS-bla, beta-lactamase ratio, antagonist mode; series mostly up to 69.4 µM; activity, negative = inhibition: at the top concentration
Text: National Center for Advancing Translational Sciences [NCATS]
NIH Chemical Genomics Center [NCGC]
U.S. Environmental Protection Agency [EPA]
National Institutes of Environmental Health Sciences [NIEHS]
National Toxicology Program [NTP]
U.S. Food and Drug Administration [FDA]
Estrogen receptor (ER), a nuclear hormone receptor, plays an important role in development, metabolic homeostasis and reproduction. Two subtypes of ER, ER-alpha and ER-beta have similar expression patterns with some uniqueness in both types. Endocrine disrupting chemicals (EDCs) and their interactions with steroid hormone receptors like ER causes disruption of normal endocrine function. To identify the compounds that inhibit ER signaling, an ER-alpha-UAS-bla GripTiteTM cell line (Invitrogen, Carlsbad, CA, USA) containing a beta-lactamase reporter gene under the control of an Upstream Activator Sequence (UAS) stably integrated into HEK293 cells was used to screen the Tox21 10K compound library.
Tox21 Assay Protocol Summary:
ER-alpha-bla cells were cultured in assay medium containing 2% charcoal stripped FBS overnight in the culture flasks before the assay was performed. The cells were dispensed at 5,000 cells/5 uL of assay medium per well into black wall/clear-bottom 1536-well plates using a Multidrop Combi (ThermoFisher Scientific, Waltham, MA) dispenser. After the assay plates were incubated at a 37C and 5% CO2 for 4 hr, 23 nL of compounds dissolved in DMSO, positive controls or DMSO only was transferred to the assay plate by a Pintool station (Kalypsys, San Diego, CA), followed by addition of 1 uL of 17beta-estradiol in assay medium using a Flying Reagent Dispenser (Aurora Discovery, San Diego, CA). The plates were incubated at 37C and 5% CO2 for 18 hr. Then 1 uL of LiveBLAzerTM B/G FRET substrate was added using a Flying Reagent Dispenser, the plates were incubated at room temperature for 2 hours, and fluorescence intensity was measured by an Envision plate reader (PerkinElmer, Shelton, CT).
% is set by controls: 0 for no effect and ±100 for the full control effect; potency is the fitted concentration of half-maximal effect.

Sequence of Estrogen receptor (Homo sapiens) (P03372 whole entry, looked up): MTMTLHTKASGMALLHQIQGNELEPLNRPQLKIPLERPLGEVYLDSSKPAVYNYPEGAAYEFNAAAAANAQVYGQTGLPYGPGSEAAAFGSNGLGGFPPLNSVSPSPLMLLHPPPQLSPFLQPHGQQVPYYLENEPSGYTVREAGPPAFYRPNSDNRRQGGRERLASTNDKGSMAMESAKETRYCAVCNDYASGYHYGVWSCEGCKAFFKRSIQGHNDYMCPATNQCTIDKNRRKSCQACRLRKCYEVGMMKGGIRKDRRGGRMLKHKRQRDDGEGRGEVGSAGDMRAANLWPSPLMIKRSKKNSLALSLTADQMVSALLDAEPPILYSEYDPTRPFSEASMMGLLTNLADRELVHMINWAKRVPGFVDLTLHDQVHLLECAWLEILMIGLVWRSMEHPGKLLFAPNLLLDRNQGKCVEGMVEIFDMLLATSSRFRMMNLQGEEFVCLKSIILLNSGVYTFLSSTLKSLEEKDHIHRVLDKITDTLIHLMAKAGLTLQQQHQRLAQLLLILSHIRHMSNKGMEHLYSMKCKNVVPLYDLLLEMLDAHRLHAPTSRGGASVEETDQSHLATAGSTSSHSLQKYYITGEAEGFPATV

**Q.** For C=CC(=O)OCC, which “activity, negative = inhibition” value is on record?
**A.** 29.7% [at 79.1 µM] (inactive)

**Q.** With C=CCN1C[C@H](C)N([C@H](c2ccc(C(=O)N(CC)CC)cc2)c2cccc(OC)c2)C[C@H]1C as the compound, how does the “activity, negative = inhibition” value read?
**A.** -6.15% (inactive)

**Q.** Which “activity, negative = inhibition” value does the source give for C=CC(=O)NC(C)(C)CC(C)=O here?
**A.** 10.9% (inactive)

**Q.** With O=C1c2ccccc2C(=O)N1SC(Cl)(Cl)Cl as the compound, how does the Potency read?
**A.** 24.5 µM [inconclusive] (active)

**Q.** Which “activity, negative = inhibition” value does the source give for C1CS1 here?
**A.** -1.06% [at 79.1 µM] (inactive)

**Q.** How did the “activity, negative = inhibition” value turn out when O=C(Cc1ccccc1)OCCc1ccccc1 was run?
**A.** 13.4% (inactive)

**Q.** For NCCc1cc(O)c(O)cc1O, which “activity, negative = inhibition” value is on record?
**A.** -4.65% (inactive)

**Q.** With C=CCOCC1CO1 (stereo not given) as the compound, how does the “activity, negative = inhibition” value read?
**A.** -15.2% (inactive)

**Q.** With C=C(Cl)Cl as the compound, how does the “activity, negative = inhibition” value read?
**A.** -6.12% [at 79.1 µM] (inactive)

**Q.** For CCCCC#N, which “activity, negative = inhibition” value is on record?
**A.** -6.19% (inactive)

**Q.** With CC(C)C1(C)N=C(c2ncccc2C(=O)O)NC1=O (stereo not given) as the compound, how does the “activity, negative = inhibition” value read?
**A.** 13.3% (inactive)

**Q.** Which “activity, negative = inhibition” value does the source give for NC(=S)c1c(Cl)cccc1Cl here?
**A.** -2.31% (inactive)

**Q.** CCCCC1C(=O)NC(=O)N(C2CCCCC2)C1=O (stereo not given) was tested. Which “activity, negative = inhibition” value did it give?
**A.** -28.6% (inactive)

**Q.** CC(Oc1cc(Cl)c(Cl)cc1Cl)C(=O)O (stereo not given) was tested. Which “activity, negative = inhibition” value did it give?
**A.** 11.9% (inactive)

**Q.** Which “activity, negative = inhibition” value does the source give for C[C@H](N)[C@H](O)c1ccc(O)c(O)c1 here?
**A.** 10.2% (inactive)

**Q.** For CCOC(=O)c1cncn1C(C)c1ccccc1 (stereo not given), which “activity, negative = inhibition” value is on record?
**A.** -6.62% [at 32.6 µM] (inactive)

**Q.** With O=CC=O as the compound, how does the Potency read?
**A.** inactive

**Q.** For CC(C)(c1ccccc1)c1cc(-n2nc3ccccc3n2)c(O)c(C(C)(C)c2ccccc2)c1, which “activity, negative = inhibition” value is on record?
**A.** -27.6% (inactive)

**Q.** Cc1cnc(C2=NC(C)(C(C)C)C(=O)N2)c(C(=O)O)c1 (stereo not given) was tested. Which “activity, negative = inhibition” value did it give?
**A.** -51.5% (inactive)

**Q.** For Nc1c(Br)cc(Br)c2c1C(=O)c1ccccc1C2=O, which “activity, negative = inhibition” value is on record?
**A.** 11.3% [at 32.6 µM] (inactive)

**Q.** How did the “activity, negative = inhibition” value turn out when COC(=O)C1(O)c2ccccc2-c2ccccc21 was run?
**A.** 6.1% (inactive)

**Q.** For C=CCOC(=O)C(C)(C)OC(=O)c1cc(-n2c(=O)cc(C(F)(F)F)n(C)c2=O)ccc1Cl, which “activity, negative = inhibition” value is on record?
**A.** -25.1% (inactive)

**Q.** Cc1cccc(C)c1NC1=NCCCS1 was tested. Which “activity, negative = inhibition” value did it give?
**A.** 5.77% (inactive)

**Q.** For CN1C[C@H](C(=O)N[C@]2(C)O[C@@]3(O)[C@@H]4CCCN4C(=O)[C@H](Cc4ccccc4)N3C2=O)C=C2c3cccc4[nH]cc(c34)C[C@H]21, which Potency is on record?
**A.** 61.9 µM [cytotoxic] (active) and inactive

**Q.** How did the “activity, negative = inhibition” value turn out when O=C(O)C(F)(F)C(F)(F)C(F)(F)C(F)(F)C(F)(F)F was run?
**A.** 31.3% (inactive)

**Q.** How did the “activity, negative = inhibition” value turn out when CCOP(=S)(S)OCC was run?
**A.** -11.4% [at 79.1 µM] (inactive)

**Q.** How did the “activity, negative = inhibition” value turn out when O=C1NC(=O)C(=O)C(=O)N1 was run?
**A.** 17.9% [at 79.1 µM] (inactive)

**Q.** How did the “activity, negative = inhibition” value turn out when Clc1ccccc1 was run?
**A.** -21.5% (inactive)

**Q.** CCNC(=O)NC(=O)/C(C#N)=N/OC was tested. Which “activity, negative = inhibition” value did it give?
**A.** -15.3% (inactive)

**Q.** How did the “activity, negative = inhibition” value turn out when CCCCC(CC)CO[N+](=O)[O-] (stereo not given) was run?
**A.** 6.94% (inactive)

**Q.** How did the “activity, negative = inhibition” value turn out when CCCCCCCCCCCCCCCl was run?
**A.** 4.33% [at 79.1 µM] (inactive)

**Q.** With NP(N)(=O)NC(=O)c1ccc(F)cc1 as the compound, how does the “activity, negative = inhibition” value read?
**A.** -15.1% (inactive)

**Q.** Oc1cccc(Cl)c1 was tested. Which “activity, negative = inhibition” value did it give?
**A.** 4.85% (inactive)

**Q.** For NC(=O)CF, which “activity, negative = inhibition” value is on record?
**A.** -4.51% (inactive)

**Q.** Which “activity, negative = inhibition” value does the source give for O=C(O)c1cc(I)cc(I)c1I here?
**A.** -20.1% [at 79.1 µM] (inactive)

**Q.** Which Potency does the source give for COc1cc(CC(C)N)c(OC)cc1Br (stereo not given) here?
**A.** inactive

**Q.** For COCc1cnc(C2=NC(C)(C(C)C)C(=O)N2)c(C(=O)O)c1 (stereo not given), which “activity, negative = inhibition” value is on record?
**A.** 7.74% (inactive)

**Q.** How did the Potency turn out when O=P(OCC(Br)CBr)(OCC(Br)CBr)OCC(Br)CBr (stereo not given) was run?
**A.** 62.5 µM [inconclusive] (active) and 46.5 µM [inconclusive] (active)

**Q.** With CCC1(CC)C(=O)NC(=O)NC1=O as the compound, how does the “activity, negative = inhibition” value read?
**A.** -6.43% (inactive)

**Q.** How did the “activity, negative = inhibition” value turn out when C=CCc1ccccc1O was run?
**A.** 21% (inactive)
